HCMV inh – human cytomegalovirus inhibition; HFF cells, HCMV-luciferase reporter, 72 h; hits give low values; activity change, negative = inhibition, % at 57.5 µM; 4.5% of 410,000 active; in the data active means activity change below about -60%; inconclusive means no clear call, values can overlap the other calls; inactive means above about -39%
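Steps: HFFs plated, 16 h 37C; compounds added; HCMV-luciferase added to MOI 1 PFU/cell; 72 h 37C; OneGlo reagent, 5 min room temperature; luminescence read, normalized to controls.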
HCV inh – HCV inhibition. Potency, µM (highest dose often 41.8 µM), actives largely listed as inhibitors. AID 651820. Huh7.5.1 HCVcc-Cre infection, luciferase reporter, 44 h. 3.4% of 340,000 active; active means well fitted inhibition curve with a large enough effect; inconclusive means small, poorly fitted or top-dose-only effect, or another doubt; inactive means no such curve, though single readings can be large or run the other way
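Luciferase read-out (15 sec integration) after a 15 min room-temperature substrate step quantifies HCVcc-Cre infection. Cells, 1,000 per well, had compound added 4 h post-plating, then virus at ~0.5 moi, and were cultured 44 h.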
Lassa entry inh – blocks Lassa virus binding to or entry into cells; Lassa virus pseudotype entry inhibition, cell reporter; Potency, µM (top dose mostly 37.9 µM), hits mostly inhibitors; 1.2% of 300,000 active; AID 540256; calls by dose curve; tested in HEK293 cells; further: nearly all actives have a fitted effect of over 50% in size
FMDV inh – antivirals against foot and mouth disease virus; FMDV antiviral cell-based qHTS; 1.2% of 410,000 active; Potency, µM (series often up to 57.9 µM), actives largely listed as inhibitors; AID 1159524; calls by dose curve; tested in HEK293T cells; further: read-out not given here; nearly all actives have a fitted effect of over 45% in size
MARV entry inh – Marburg virus entry inhibition; 1.8% of 300,000 active; Marburg virus pseudotyped entry inhibition, cell reporter; Potency, µM (top dose mostly 37.8 µM), most hits filed as inhibitors; calls by dose curve; tested in HEK293 cells
SARS PLP yeast – inhibitors of SARS-CoV papain-like protease in yeast; S. cerevisiae expressing SARS-CoV PLpro, growth rescue; Potency, µM (series often up to 32.9 µM), usual class: activators; 0.19% of 330,000 active; AID 485353; calls by dose curve; further: nearly all actives have a fitted effect of over 55% in size
Of the large screens only hits and unclear results are named; the others gave an inactive call; ! = a repeat was not active. Shown are actives, neighbours in structure and some others; about 8% of the full set was active somewhere.

CCCCOc1ccc(S(=O)(=O)Nc2cccnc2)cc1	HCMV inh -75.9, HCV inh 10µM, MARV entry inh inconclusive (no result: FMDV inh)
Cc1oc(-c2ccc(Cl)cc2)nc1CS(=O)CC(=O)NCc1ccc(Cl)cc1 (centres undefined)	MARV entry inh inconclusive (no result: HCV inh, SARS PLP yeast)
Cc1csc(NC(=O)c2ccc(S(=O)(=O)N3CCCC3)cc2)n1	none (no result: Lassa entry inh, MARV entry inh)
COc1ccc(NS(=O)(=O)c2cc(NC(=O)c3ccc(Cl)cc3)ccc2N2CCOCC2)cc1	HCMV inh inconclusive, HCV inh 7.9µM, Lassa entry inh inconclusive, MARV entry inh 1.1µM
CC1=C[C@@H](C)OC2(C1)C(=O)N(Cc1ccc(Br)cc1)c1cccc(Br)c12 (some centres undefined)	Lassa entry inh inconclusive (no result: HCMV inh, HCV inh, FMDV inh, SARS PLP yeast)
CC1=CC[C@@H](C)O[C@@]2(C1)C(=O)N(Cc1ccc(Br)cc1)c1ccccc12	Lassa entry inh inconclusive (no result: HCMV inh, HCV inh, FMDV inh, SARS PLP yeast)
CCOc1ccc2nc(NC(=O)C3CCCN(S(=O)(=O)c4cccs4)C3)sc2c1 (centres undefined)	HCV inh 14.1µM, Lassa entry inh inconclusive, FMDV inh inconclusive, MARV entry inh inconclusive
Cc1ccccc1OCc1ccc(-c2nc(C#N)c(NCc3cccnc3)o2)o1	HCMV inh inconclusive, FMDV inh inconclusive (no result: HCV inh, SARS PLP yeast)
COc1ccc2[nH]c3c(c2c1)CCN1C(=O)C(CC(=O)NC/C=C(\C)CCC=C(C)C)C[C@H](C(=O)N2CCOCC2)[C@@]31CCC1CCCC1 (some centres undefined)	HCV inh 2.51µM (no result: Lassa entry inh)
S=C(S)OC1CC2CC1C1CCCC21 (centres undefined)	HCMV inh -60, MARV entry inh inconclusive (no result: SARS PLP yeast)
Cc1ccc(N(CCCCN2C(=O)c3ccccc3C2=O)C(=O)c2ccc(Cl)s2)cc1	HCMV inh -62, HCV inh inconclusive, Lassa entry inh inconclusive
COC(=O)c1c(OCc2ccccc2)cc(=O)n2c1CCN(Cc1cccc(C)n1)CC2	none (no result: HCMV inh, HCV inh, Lassa entry inh, MARV entry inh, SARS PLP yeast)
c1cc(CN2CCCCC2)cc(OCCCNc2nc3ccccc3s2)c1	HCV inh inconclusive, Lassa entry inh 16µM, MARV entry inh 12µM (no result: SARS PLP yeast)
COc1ccc(OCCNc2cc(N3CCCCC3)ccc2[N+](=O)[O-])cc1	HCMV inh inconclusive, HCV inh inconclusive, Lassa entry inh inconclusive, MARV entry inh inconclusive
CCC(=O)Nc1cccc(C(=O)/C=C/c2ccc(F)cc2)c1	HCMV inh -99, HCV inh 10µM, Lassa entry inh inconclusive, MARV entry inh 15µM
O=S(=O)(O)c1cc(O)c(N=Nc2ccc(O)cc2O)c2ccccc12	HCMV inh inconclusive, FMDV inh 28µM (no result: SARS PLP yeast)
CCCOc1cccc(C(=O)Nc2cccc(NC(=O)c3ccco3)c2)c1	HCV inh 25.1µM
S=C(NCCc1ccccc1)Nc1ccc(Br)cn1	HCMV inh -102
S=P(N1CCCCCC1)(N1CC1)N1CC1	Lassa entry inh inconclusive, MARV entry inh 7.1µM (no result: SARS PLP yeast)
Cc1cccc(-n2c(SCC(=O)N3CC(=O)Nc4ccccc43)nc3ccccc3c2=O)c1C	HCMV inh -64.5, HCV inh inconclusive, FMDV inh inconclusive (no result: Lassa entry inh)
Cc1cccc2sc(NC(=O)C3CCN(S(=O)(=O)c4cc([N+](=O)[O-])ccc4Cl)CC3)nc12	HCV inh inconclusive, Lassa entry inh inconclusive, FMDV inh inconclusive, MARV entry inh 6.31µM
Cc1ccccc1/C=C/C(=O)N1CCOCC1	none
COc1ccc2c(c1)C(=NO)c1cc(OC)ccc1-2	HCMV inh inconclusive, HCV inh 8.9µM
O=C(Cc1ccccc1)NNc1c2ccccc2nc2ccccc12	HCMV inh -67, HCV inh inconclusive, MARV entry inh inconclusive
Cc1nn(C(=O)CCCC(=O)NCc2ccccc2)c2ccccc12	HCV inh 22µM (no result: Lassa entry inh, MARV entry inh)
Cn1c(=O)oc2cc(S(=O)(=O)N3CCC(C(=O)N4CCN(c5ccccc5)CC4)CC3)ccc21	HCMV inh inconclusive, FMDV inh inconclusive
CN(Cc1ccccc1)C(=O)c1ccc2c(c1)N(Cc1ccccc1F)C(=O)c1ccccc1S2(=O)=O	Lassa entry inh inconclusive, MARV entry inh inconclusive (no result: HCV inh, SARS PLP yeast)
COc1ccc(CCNC(=O)CCSc2nc(-c3ccco3)cc(C(F)(F)F)n2)cc1OC	HCV inh 5.6µM, MARV entry inh inconclusive
COc1ccc(C2Sc3ccccc3N(CCN(C)C)C(=O)C2OC(C)=O)cc1 (centres undefined)	none (no result: HCMV inh, HCV inh, Lassa entry inh, MARV entry inh, SARS PLP yeast)
Cc1ccc(S(=O)(=O)N2CCC(C(=O)N3CCC[C@H]3C(=O)NCC(C)C)CC2)cc1	none
COc1ccc(C(Nc2cc(C)ccn2)c2ccc3ccc(C)nc3c2O)cc1 (centres undefined)	HCV inh inconclusive, Lassa entry inh inconclusive, MARV entry inh inconclusive
Cc1sc(NC(=O)COc2cccc(-n3cnnn3)c2)c(C#N)c1C	HCMV inh -62, MARV entry inh inconclusive
Cc1ccc(Cn2c(=N)n(CC(=O)c3ccc([N+](=O)[O-])cc3)c3ccccc32)cc1	HCMV inh -92.4, HCV inh inconclusive, FMDV inh inconclusive, MARV entry inh inconclusive
Cc1ccc(Oc2nc3ccccn3c(=O)c2/C=C(\C#N)c2nc3ccccc3s2)c(C)c1	FMDV inh inconclusive, MARV entry inh inconclusive (no result: HCV inh, SARS PLP yeast)
COc1ccc(-c2csc(NC(=O)CSCC(=O)Nc3cc(C)on3)n2)cc1OC	HCV inh inconclusive, Lassa entry inh inconclusive, MARV entry inh inconclusive
Cc1ccccc1N=Nc1ccc(O)c2ncccc12	HCMV inh -93, HCV inh inconclusive, Lassa entry inh inconclusive, MARV entry inh 5.6µM, SARS PLP yeast 3.5µM
CC1Sc2ccc(S(=O)(=O)CCC(=O)N3CCN(c4cccc(Cl)c4)CC3)cc2NC1=O (centres undefined)	HCMV inh -63, HCV inh inconclusive, FMDV inh 25µM (no result: Lassa entry inh, MARV entry inh)
COc1ccc(-n2c(=S)[nH]c3cc(C(=O)Nc4ccc(F)cc4)ccc3c2=O)c(OC)c1	HCMV inh -70, HCV inh inconclusive, Lassa entry inh inconclusive, FMDV inh inconclusive, MARV entry inh inconclusive
O=S(=O)(c1ccccc1)c1nc(-c2ccc(F)cc2)oc1NCc1ccccc1	MARV entry inh inconclusive (no result: HCV inh, SARS PLP yeast)
CC(C)c1ccc(-n2c(-c3ccccc3)c[n+]3c2CCc2ccccc2-3)cc1	HCMV inh -97.6, HCV inh inconclusive, Lassa entry inh 3.16µM, FMDV inh 11.2µM, MARV entry inh inconclusive
CCOc1ccc(CCNC(=O)CN2CCN(Cc3ccc(F)cc3)C2=O)cc1OCC	HCV inh inconclusive
Cc1ccc(CNC(=O)c2ccc(-n3cnc4cccnc43)cc2)cc1	none (no result: HCV inh, MARV entry inh, SARS PLP yeast)
Cc1ccc(Cl)cc1N1CCN(C(=O)CCNS(=O)(=O)c2ccc3c(c2)CCN3C(=O)C2CC2)CC1	FMDV inh inconclusive (no result: HCV inh, MARV entry inh, SARS PLP yeast)
CCCCNc1nc(NCc2ccccc2)nc2ccccc12	FMDV inh inconclusive (no result: HCV inh, Lassa entry inh, MARV entry inh, SARS PLP yeast)
CCC1CSC(Nc2ccc(C(=O)/C=C/c3ccc(Br)cc3)cc2)=N1 (centres undefined)	HCV inh inconclusive, Lassa entry inh inconclusive, FMDV inh inconclusive, MARV entry inh inconclusive
Cc1cccc(Cn2c(=O)n(-c3ccc(Cl)c(Cl)c3)c(=O)c3c(C)c(C)sc32)c1	none (no result: HCV inh, SARS PLP yeast)
COc1ccccc1-n1c(-c2ccccc2)c[n+]2c1CCc1ccccc1-2	HCMV inh -99.6, HCV inh 3.98µM, Lassa entry inh 2.82µM, FMDV inh 3.16µM, MARV entry inh inconclusive
COc1cc(-c2nc(C(=O)NCC3CCCO3)cc3c2[nH]c2ccccc23)cc(OC)c1OC (centres undefined)	HCV inh 3.5µM, FMDV inh inconclusive (no result: Lassa entry inh, MARV entry inh)
Cc1nonc1NC(=O)CSc1nc(C2CCCCC2)nc2ccccc12	HCMV inh -88, HCV inh inconclusive, FMDV inh inconclusive, MARV entry inh inconclusive
O=C(NCc1cccs1)C(=O)NCC(c1ccco1)N1CCN(c2ccccc2F)CC1 (centres undefined)	HCV inh 11µM (no result: Lassa entry inh, MARV entry inh)
Cc1cccc(C)c1OCCn1c(CCNC(=O)C2CCCCC2)nc2ccccc21	MARV entry inh inconclusive (no result: HCV inh, SARS PLP yeast)

Bioassay records (PubChem BioAssay)
